Source: PubChem BioAssay
Several values for one entry are separate records, joined by “and”; a condition that tells them apart may be missing. Equal values may be shown once. Activity calls are given as the source filed them.

Assays:
Albumin (Bos taurus) = Albumin (Bos taurus) (UniProt P02769); assay: bovine serum albumin binders on microarray, profiling panel, artefact control for SMM control protein annotation, biochemical, small-molecule microarray, Alexa647 label, 635/667 nm fluorescence (AID 1118); details: BSA-A647 binding, fluorescence 635 nm, higher = more signal;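 also: score merges 667 nm emission intensity and signal-to-noise per printed compound spot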
Sequence of Albumin (Bos taurus) (P02769 whole entry, looked up): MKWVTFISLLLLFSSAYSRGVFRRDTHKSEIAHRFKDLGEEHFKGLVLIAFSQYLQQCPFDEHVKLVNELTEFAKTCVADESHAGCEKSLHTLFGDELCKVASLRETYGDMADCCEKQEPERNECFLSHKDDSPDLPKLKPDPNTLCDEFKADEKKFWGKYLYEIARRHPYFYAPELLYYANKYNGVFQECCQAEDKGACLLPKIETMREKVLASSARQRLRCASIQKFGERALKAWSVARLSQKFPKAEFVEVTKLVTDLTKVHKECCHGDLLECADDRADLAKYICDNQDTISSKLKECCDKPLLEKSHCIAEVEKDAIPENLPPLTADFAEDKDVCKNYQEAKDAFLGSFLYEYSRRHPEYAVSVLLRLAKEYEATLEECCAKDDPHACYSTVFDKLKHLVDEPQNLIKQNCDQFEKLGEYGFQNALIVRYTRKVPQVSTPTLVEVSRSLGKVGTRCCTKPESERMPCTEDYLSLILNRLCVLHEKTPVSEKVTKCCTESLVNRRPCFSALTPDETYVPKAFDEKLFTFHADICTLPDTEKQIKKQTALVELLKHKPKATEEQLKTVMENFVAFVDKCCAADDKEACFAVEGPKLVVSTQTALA

[1] = small-molecule microarray binders of probe aXIP, primary screen, biochemical, NeuroSMM set, 635/667 nm fluorescence (AID 1119); details: higher = more signal, called active from +8 up or from −8 down;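 also: probe is the protein aXip251-270 applied at 1 µg/mL to compound-printed slides; binding of probe to printed compounds measured as 667 nm fluorescence plus signal to noise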
[2] = small-molecule binders of probe aNOTCH3, primary screen, biochemical, small-molecule microarray, 635/667 nm fluorescence (AID 1120); details: higher = more signal;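 also: probe is a biotin-tagged antibody raised against NOTCH3 rather than NOTCH3 protein; score merges spot fluorescence near 667 nm with spot signal to noise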
[3] = small-molecule binders of probe aNOTCH2, primary screen, biochemical, small-molecule microarray, 635/667 nm fluorescence (AID 1121); details: higher = more signal;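 also: score merges feature fluorescence read at 667 nm with its signal to noise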
[4] = molecular target: Carbonic anhydrase 2 (Homo sapiens) (UniProt P00918); assay: CAII small-molecule binders, profiling panel, biochemical, small-molecule microarray, Alexa647-labelled CAII (AID 1122); details: CAII-A647 binding fluorescence, higher = more signal
[5] = COS7 lysate on small-molecule microarray, probe aHis, 635 nm (AID 1123); details: COS7 cell lysate, fluorescence, higher = more signal;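 also: z-score combines 667nm fluorescence intensity with signal-to-noise per printed compound spot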
[6] = compound binding in COS7 lysate, probe aLAP1, primary screen, cell lysate, small-molecule microarray (AID 1124); details: probe aLAP1, fluorescence, higher = more signal;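 also: lysate comes from COS7 cells expressing LAP1 and is applied at 0.3 µg/mL; score merges spot fluorescence near 667 nm with signal-to-noise over triplicate slides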
Sam68 (KHDRBS1) = assay: Sam68 small-molecule binders, primary screen, biochemical, small-molecule microarray, 635 nm fluorescence (AID 1125); details: small-molecule microarray binding, higher = more signal;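 also: score merges 667 nm channel intensity with signal to noise over triplicate slides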
[7] = test system: Chordin-like protein 2 (CHRDL2); assay: CHRDL2 small-molecule binders, primary screen, biochemical, small-molecule microarray, 635 nm fluorescence (AID 1126); details: small-molecule microarray binding, fluorescence 635 nm; higher = more signal;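 also: printed compound slides probed with Chrdl2 protein at 4 µg/mL for 1 h at 4 C; score merges 667 nm emission intensity with signal to noise over three replicate slides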
[8] = molecular target: Concanavalin-A (Canavalia ensiformis) (UniProt P02866); assay: ConA small-molecule binders, primary screen, artefact control for SMM control protein annotation, biochemical, small-molecule microarray, Alexa647 label, 635 nm (AID 1127); details: ConA-A647 binding fluorescence, higher = more signal;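 also: z combines 667 nm emission intensity with signal-to-noise across three replicate slides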
Sequence of Concanavalin-A (Canavalia ensiformis) (P02866 whole entry, looked up): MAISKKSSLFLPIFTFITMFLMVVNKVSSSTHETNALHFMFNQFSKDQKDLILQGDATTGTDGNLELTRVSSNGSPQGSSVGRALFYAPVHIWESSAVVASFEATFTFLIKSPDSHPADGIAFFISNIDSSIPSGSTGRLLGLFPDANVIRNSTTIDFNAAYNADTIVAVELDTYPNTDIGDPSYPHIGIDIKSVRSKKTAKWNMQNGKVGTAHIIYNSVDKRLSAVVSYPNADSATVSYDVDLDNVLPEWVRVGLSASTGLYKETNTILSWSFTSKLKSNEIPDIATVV

Row | Compound | composite z-score (Albumin (Bos taurus)) | composite Z-score [1] | composite z-score [2] | composite z-score [3] | composite z-score [4] | composite z-score [5] | composite z-score [6] | composite z-score (Sam68 (KHDRBS1)) | composite z-score [7] | composite z-score [8]
1 | CO[C@H]1COC(=O)CC=C[C@@H](C)COC(=O)[C@H](CCSC)NC(=O)CC=C[C@@H]1C | -1.57 and -1.06 | 2.77 (inactive) and 1.61 (inactive) | 0.0311 and -0.0043 | -0.0942 and -0.0241 | -0.407 and -0.489 | -0.335 and -0.552 | 0.383 and -1.41 | 0.982 and 1.31 | 1.54 and 1.65 | -0.773 and -2.15
2 | COc1ccc(O[C@H]2C=C[C@@H](c3ccccc3)O[C@@H]2COC(=O)CCC(C)=NO[C@H](C)c2cn([C@H](CO)Cc3ccccc3)nn2)cc1 | 0.683 and 0.0567 | 0.0335 (inactive) and 0.232 (inactive) | 0.0886 and -0.295 | -0.318 and -0.0611 | -0.11 and -0.114 | 0.167 and -0.0458 | -0.226 and -0.0278 | 0.492 and -0.005 | 0.0011 and 0.593 | -0.0163 and -0.0252
3 | COC(=O)[C@@]1(Cc2ccc(F)cc2)[C@H]2c3cc(C(=O)N4CCCC4)n(Cc4c(CO)[nH]cc(C)c4=O)c3C[C@H]2CN1C(=O)c1ccccc1 | 1.07 and 0.247 | 0.418 (inactive) and 0.724 (inactive) | 1.28 and 0.355 | 0.908 and 0.11 | 0.439 and 0.769 | 2.88 and 2.95 | 0.614 and 0.478 | -0.201 and 0.623 | -0.114 and -0.367 | 0.196 and 0.0402
4 | C=CCN(CCCCC)C(=O)C1N(c2ccc(CCO)cc2)C(=O)C2C(C(=O)O)C3C=CC21O3 (stereo not given) | 0.193 and 0.344 | -1.27 (inactive) and -0.154 (inactive) | -0.474 and 0.157 | -0.127 and -0.0716 | -0.349 and 0.574 | -0.632 and -0.323 | -0.18 and -1.2 | -0.393 and -0.951 | -0.914 and -1.38 | -1.1 and -1.15
5 | COC(=O)[C@@]1(Cc2ccccc2)[C@H]2c3cc(C(=O)N(C)C)n(C[C@H](O)CO)c3C[C@H]2CN1C(=O)c1ccccc1 | 0.4 and 1.14 | -0.506 (inactive) and -0.574 (inactive) | 0.0208 and 0.52 | 0.0538 and 0.261 | 0.897 and 0.841 | 3.13 and 1.27 | 0.562 and 0.966 | -0.278 and -0.421 | -0.138 and -0.519 | -0.148 and -0.0788
6 | C=CCN(Cc1ccccc1)C(=O)C(c1cccs1)N(C(=O)/C=C\C(=O)O)c1ccc(CCO)cc1 (stereo not given) | -0.047 and 0.278 | -0.18 (inactive) and -0.296 (inactive) | -0.532 and -0.475 | -0.213 and -0.2 | 0.824 and 0.335 | -0.577 and -0.107 | -0.0165 and -0.602 | -0.581 and -1.13 | -2.94 and -1.92 | -0.772 and -0.564
7 | COC(=O)C1=C(C)N(Cc2ccccc2)C2=C3C(=O)N(c4ccccc4)C(=O)[C@@H]3[C@@](O)(C(=O)OC)C(=O)N2[C@@H]1c1ccccc1 | 0.361 and 0.207 | 0.0519 (inactive) and 0.0894 (inactive) | 0.236 and 0.116 | -0.0767 and -0.101 | 0.46 and 0.7 | 0.241 and 0.608 | 0.171 and 0.983 | 0.462 and 1.13 | 0.513 and 0.402 | -0.196 and 0.475
8 | CCCCCN1CC=CC23O[C@@H]4C=CCCOC(=O)C4[C@H]2C(=O)N(C(C)CO)[C@@H]3C1=O (stereo not given in full) | 0.345 and -0.098 | -0.0812 (inactive) and -0.45 (inactive) | -0.536 and -0.0416 | -0.475 and -0.181 | 0.792 and 0.844 | 0.654 and 1.55 | 0.114 and 0.885 | 0.656 and 0.708 | -0.397 and -0.845 | -0.0729 and 0.147
9 | C=C(C)C(=O)OC[C@@H]1CN2[C@@H](CC[C@@H](C)[C@@H]2c2ccc(Br)cc2)C(=O)O1 | 0.635 | -0.0665 (inactive) | -0.127 | -0.153 | 0.195 | 0.774 | 0.937 | 1.16 | 0.426 | 0.363
10 | C=CCN(C(=O)C(c1cccs1)N(C(=O)/C=C\C(=O)O)C(C)(C)CO)c1ccc(OC)cc1 (stereo not given) | -0.427 and -0.637 | -0.431 (inactive) and -0.215 (inactive) | -0.298 and -0.219 | -0.143 and -0.133 | 0.937 and 0.938 | 1.72 and 0.0237 | 0.92 and 1.17 | -0.294 and -0.786 | -1.74 and -0.727 | -0.692 and -0.93
11 | C=CCN(C(=O)C1N(c2c(Cl)cccc2CO)C(=O)C2C(C(=O)O)C3C=CC21O3)C(C)(C)C (stereo not given) | 0.393 and -0.872 | 0.0388 (inactive) and -0.166 (inactive) | -0.479 and -0.47 | -0.253 and -0.185 | 0.791 and -0.713 | -0.556 and -0.856 | -0.0145 and -0.779 | -1.2 and -2.06 | -2.06 and -2.92 | -1.09 and -0.331
12 | C=CCN(CCCCC)C(=O)C(c1cccs1)N(C(=O)/C=C\C(=O)O)c1c(Cl)cccc1CO (stereo not given) | -0.678 and -0.603 | -0.798 (inactive) and 0.414 (inactive) | -0.533 and -0.396 | -0.057 and -0.187 | 0.91 and 0.768 | -0.774 and -0.96 | 1.62 and -0.0008 | -1.09 and -1.41 | -2.67 and -1.87 | -0.906 and -1.52
13 | C=CCN(C(=O)C1N(C(C)(C)CO)C(=O)C2C(C(=O)O)C3C=CC21O3)c1ccc(OC)cc1 (stereo not given) | -0.821 and -2.22 | 1.39 (inactive) and -0.174 (inactive) | -0.383 and -0.578 | -0.154 and -0.147 | 0.548 and 0.314 | 0.0457 and -0.218 | 0.995 and -0.102 | -0.718 and -1.28 | -4.67 and -4.11 | -0.79 and -1.96
14 | C[C@@H](c1ccccc1)N1C(=O)[C@H]2[C@H]3[C@H](O)[C@H](O)CC(=O)[C@@H]3CC[C@H]2C1=O | 0.294 | 0.28 (inactive) | -0.0345 | -0.0843 | 0.149 | 0.438 | 0.727 | 0.661 | 0.433 | 0.583
